Laboratory results: PubChem BioAssay
Active and inactive are the calls of the source.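 How the source made its calls, unless noted: active means fluorescence slope higher than the sample average by over 3 SD (cut at about -0.22 in these data, passing the limit was not always enough); inactive means the rest.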

Tests used:
[1] = inhibitors of TNFa-induced NFkB p65 translocation, primary screen, imaging, HUVEC, MLSMR starter and 10KST1 sets (AID 438;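 active means inhibition above 20% together with a positive visual image hit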;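 further: compound added about 3h40 before a 20 min TNFalpha stimulation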;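 on inhibition: signal is the nuclear over cytoplasmic p65 intensity ratio per well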); settings: HUVEC TNFa-induced p65 nuclear translocation; cell count: measured here: nuclei count (cytotoxicity indicator), at 2.08 µM; inhibition: at 2 µM, stronger effect = higher value, 0% TNFa-plus-vehicle, 100% no-TNFa wells
[2] = inhibitors of mutant huntingtin aggregation, primary screen, imaging, exon1htt(103Q)mCFP cells, high-content imaging (AID 483;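 active means visual image review flags a hit and inhibition of aggregation exceeds 20%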;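 further: compound exposure lasted 3 days before fixation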;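 on nuclei count: percent of the per-plate median nuclei count of sample wells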); settings: exon1htt(103Q)mCFP cell line, aggregate imaging, at 2 µM; inhibition of aggregation: stronger effect = higher value; nuclei count: measured here: cell count, toxicity
[3] = inhibitors of E-selectin induction by TNFa, primary screen, imaging, HUVEC, immunofluorescence, MLSMR starter and 10KST1 sets (AID 487;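 active means visually confirmed hit in the image check and inhibition above 20%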;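 on inhibition: signal is fraction of cell area covered by stained E-selectin grains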;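 on nuclei count: 100% = median nuclei count of all wells on the same plate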); settings: HUVEC TNFalpha-induced E-selectin immunofluorescence imaging, at 2 µM; inhibition: stronger effect = higher value; nuclei count: measured here: cell number, toxicity
[4] = target: Voltage-gated potassium channel subunit beta-2 (Rattus norvegicus) (UniProt P62483); experiment: KvBeta enzyme negative modulators, primary screen, biochemical, NADPH fluorescence (AID 622); settings: recombinant KvBeta, 4-cyanobenzaldehyde reduction, at 10 µM, stronger effect = higher value;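 further: slope of raw intensity against log time taken from 70 to 1610 s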
Voltage-gated potassium channel subunit beta-2 (Rattus norvegicus), sequence (P62483 whole entry, looked up): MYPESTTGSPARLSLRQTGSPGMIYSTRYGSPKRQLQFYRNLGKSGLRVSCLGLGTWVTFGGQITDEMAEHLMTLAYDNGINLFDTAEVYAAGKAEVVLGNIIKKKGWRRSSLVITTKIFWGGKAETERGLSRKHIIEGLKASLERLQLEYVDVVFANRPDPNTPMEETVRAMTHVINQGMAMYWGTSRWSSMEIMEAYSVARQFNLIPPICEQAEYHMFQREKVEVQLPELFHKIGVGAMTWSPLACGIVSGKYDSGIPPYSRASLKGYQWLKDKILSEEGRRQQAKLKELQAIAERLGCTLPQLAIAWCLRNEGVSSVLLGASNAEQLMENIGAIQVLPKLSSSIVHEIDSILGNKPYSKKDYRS

[5] = target: Voltage-gated potassium channel subunit beta-2 (Rattus norvegicus) (UniProt P62483); experiment: KvBeta positive modulators, primary screen, biochemical, NADPH fluorescence (AID 623;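 active means NADPH fluorescence slope more negative than the mean of all samples by about 3 SD, 99.7% confidence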;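 further: fluorescence intensity change per second fitted from 20 to 320 s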); settings: Recombinant KvBeta, NADPH fluorescence decrease slope, 10 min; at 10 µM; stronger effect = lower value
[6] = target: Alpha-2C adrenergic receptor (Homo sapiens) (UniProt P18825); experiment: modulators of alpha2C/GIRK thallium flux, primary screen, cell-based, HEK293 alpha2C/GIRK1/2 (AID 624;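 active means fluorescence slope after compound addition differing from the mean of all screened samples at 99.7% confidence, in either direction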;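 further: slope of fluorescence ratio to pre-addition baseline per second over 15 to 24 s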); settings: thallium flux BTC fluorescence, at 10 µM, actives lie on both sides
Alpha-2C adrenergic receptor (Homo sapiens), sequence (P18825 whole entry, looked up): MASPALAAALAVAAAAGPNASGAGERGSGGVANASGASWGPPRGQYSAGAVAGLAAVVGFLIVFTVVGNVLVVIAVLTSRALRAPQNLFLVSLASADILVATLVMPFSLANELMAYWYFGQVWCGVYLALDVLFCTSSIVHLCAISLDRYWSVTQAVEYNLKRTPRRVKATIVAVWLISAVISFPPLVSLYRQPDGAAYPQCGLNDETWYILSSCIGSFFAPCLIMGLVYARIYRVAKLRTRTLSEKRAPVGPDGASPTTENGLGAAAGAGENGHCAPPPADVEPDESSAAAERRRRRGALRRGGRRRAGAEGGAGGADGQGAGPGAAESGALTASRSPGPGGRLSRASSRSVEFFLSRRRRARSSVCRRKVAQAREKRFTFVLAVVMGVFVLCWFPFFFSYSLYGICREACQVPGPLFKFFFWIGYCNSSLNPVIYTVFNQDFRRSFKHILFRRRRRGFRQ

[7] = inhibitors of Sendai virus-induced IRF3 signaling, primary screen, TLR/RLR signaling modifier project, cell-based, Sendai virus stimulus, luciferase, 10K MLSCN set (AID 602276;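 active means inhibition at or above 50% at 10 µM; inactive means inhibition below 50%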;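 further: firefly luciferase from ISG56 promoter only with Renilla not read in this screen; 0% = Sendai virus plus DMSO and 100% = medium plus DMSO without virus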); settings: HEK293 RL24 IRF3 luciferase reporter, at 10 µM, stronger effect = higher value
[8] = inhibitors of poly I:C-induced TLR3 signaling, primary screen, cell-based, poly I:C stimulus, luciferase, 10K MLSCN set (AID 602277;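 active means inhibition of the reporter signal at or above 50%; inactive means inhibition below 50%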); settings: HEK293-TLR3 RL24 IRF3 luciferase reporter, at 10 µM, stronger effect = higher value

Structure (SMILES): Cc1nnc(SCC(=O)Nc2nccs2)s1
- cell count [1]: 501
- inhibition [1]: -10.8% (inactive)
- inhibition of aggregation [2]: 12.1% (inactive)
- nuclei count [2]: 116%
- inhibition [3]: -0.9% (inactive)
- nuclei count [3]: 115%
- fluorescence slope [4]: -0.413 (inactive)
- NADPH fluorescence slope [5]: -7.7e-05 (inactive)
- slope [6]: 0.00513 (inactive)
- inhibition [7]: -7.71% (inactive)
- inhibition [8]: -7.69% (inactive)

Structure (SMILES): COC(=O)c1ccc(-n2nnnc2SCc2nn[nH]n2)cc1
- cell count [1]: 543
- inhibition [1]: -7.8% (inactive)
- inhibition of aggregation [2]: -11.5% (inactive)
- nuclei count [2]: 99.6%
- inhibition [3]: -29% (inactive)
- nuclei count [3]: 130%
- fluorescence slope [4]: -0.35 (inactive)
- NADPH fluorescence slope [5]: 1.4e-05 (inactive)
- slope [6]: 0.00668 (inactive)
- inhibition [7]: -8.25% (inactive)
- inhibition [8]: -3.28% (inactive)

Structure (SMILES): CC(=O)c1ccc(NS(=O)(=O)c2ccccc2)cc1
- cell count [1]: 554
- inhibition [1]: -4.8% (inactive)
- inhibition of aggregation [2]: 0.4% (inactive)
- nuclei count [2]: 62.8%
- inhibition [3]: -59.1% (inactive)
- nuclei count [3]: 92.5%
- fluorescence slope [4]: -0.467 (inactive)
- NADPH fluorescence slope [5]: 3.9e-05 (inactive)
- slope [6]: 0.00323 (inactive)
- inhibition [7]: -17.2% (inactive)
- inhibition [8]: 7.05% (inactive)

Structure (SMILES): COC(=O)c1cc(-c2ccccc2)sc1NC(=O)c1cc(C)on1
- cell count [1]: 365
- inhibition [1]: -2.2% (inactive)
- inhibition of aggregation [2]: -13.8% (inactive)
- nuclei count [2]: 104%
- inhibition [3]: -21.2% (inactive)
- nuclei count [3]: 111%
- fluorescence slope [4]: -0.342 (inactive)
- NADPH fluorescence slope [5]: -1.3e-05 (inactive)
- slope [6]: 0.00783 (inactive)
- inhibition [7]: -14.9% (inactive)
- inhibition [8]: -8.07% (inactive)

Structure (SMILES): Cc1ccccc1OCc1nnc2n1CC(C)S2 (stereo not drawn)
- cell count [1]: 547
- inhibition [1]: 6.8% (inactive)
- inhibition of aggregation [2]: -4.9% (inactive)
- nuclei count [2]: 131%
- inhibition [3]: -53.4% (inactive)
- nuclei count [3]: 105%
- fluorescence slope [4]: -0.562 (inactive)
- NADPH fluorescence slope [5]: -4e-05 (inactive)
- slope [6]: 0.00737 (inactive)
- inhibition [7]: 8.61% (inactive)
- inhibition [8]: 13.6% (inactive)

Structure (SMILES): COc1ccccc1-c1nnc(NC(=O)c2ccc(S(=O)(=O)N(C)Cc3ccccc3)cc2)o1
- cell count [1]: 391
- inhibition [1]: 6.1% (inactive)
- inhibition of aggregation [2]: 9.9% (inactive)
- nuclei count [2]: 92.8%
- inhibition [3]: -6.7% (inactive)
- nuclei count [3]: 99.4%
- fluorescence slope [4]: -0.478 (inactive)
- NADPH fluorescence slope [5]: -1.3e-05 (inactive)
- slope [6]: 0.00777 (inactive)
- inhibition [7]: 14.7% (inactive)
- inhibition [8]: 25.7% (inactive)

Structure (SMILES): O=C(COc1ccc(=O)n(-c2ccccc2)n1)Nc1ccccc1
- cell count [1]: 600
- inhibition [1]: 8% (inactive)
- inhibition of aggregation [2]: -6.4% (inactive)
- nuclei count [2]: 114%
- inhibition [3]: 23.8% (inactive)
- nuclei count [3]: 119%
- fluorescence slope [4]: -0.471 (inactive)
- NADPH fluorescence slope [5]: 7.6e-06 (inactive)
- slope [6]: 0.00619 (inactive)
- inhibition [7]: 9.72% (inactive)
- inhibition [8]: 23.6% (inactive)

Structure (SMILES): O=C(CN1C(=O)c2ccccc2S1(=O)=O)NCc1ccccn1
- cell count [1]: 643
- inhibition [1]: 0% (inactive)
- inhibition of aggregation [2]: -6.2% (inactive)
- nuclei count [2]: 90.1%
- inhibition [3]: 5% (inactive)
- nuclei count [3]: 119%
- fluorescence slope [4]: -0.61 (inactive)
- NADPH fluorescence slope [5]: 4e-06 (inactive)
- slope [6]: 0.00685 (inactive)
- inhibition [7]: 13.6% (inactive)
- inhibition [8]: 26.2% (inactive)

Structure (SMILES): Cc1cccc(NC(=O)c2cc(NC(=O)c3ccco3)ccc2Cl)n1
- cell count [1]: 678
- inhibition [1]: -2.8% (inactive)
- inhibition of aggregation [2]: 16.4% (inactive)
- nuclei count [2]: 83.5%
- inhibition [3]: 19.9% (inactive)
- nuclei count [3]: 98%
- fluorescence slope [4]: -0.529 (inactive)
- NADPH fluorescence slope [5]: 1.5e-06 (inactive)
- slope [6]: 0.00521 (inactive)
- inhibition [7]: 1.7% (inactive)
- inhibition [8]: -7.38% (inactive)

Structure (SMILES): C(=N\c1c(-c2ccccc2)nc2n1CCS2)/c1ccccc1
- cell count [1]: 594
- inhibition [1]: -22.1% (inactive)
- inhibition of aggregation [2]: -0.7% (inactive)
- nuclei count [2]: 86%
- inhibition [3]: 18.8% (inactive)
- nuclei count [3]: 43.9%
- fluorescence slope [4]: -0.458 (inactive)
- NADPH fluorescence slope [5]: -3.7e-05 (inactive)
- slope [6]: 0.00231 (inactive)
- inhibition [7]: 0.61% (inactive)
- inhibition [8]: 10.6% (inactive)

Structure (SMILES): Cc1cc2n(n1)C(c1ccccc1)Nc1ccccc1-2 (stereo not drawn)
- cell count [1]: 410
- inhibition [1]: -1.3% (inactive)
- inhibition of aggregation [2]: -2.5% (inactive)
- nuclei count [2]: 101%
- inhibition [3]: -13.2% (inactive)
- nuclei count [3]: 119%
- fluorescence slope [4]: -0.512 (inactive)
- NADPH fluorescence slope [5]: -3.7e-05 (inactive)
- slope [6]: 0.00459 (inactive)
- inhibition [7]: -11.9% (inactive)
- inhibition [8]: -26.7% (inactive)

Structure (SMILES): Cc1c(C(=O)OCC(C)(C)CN(C)C)oc2ccccc12
- cell count [1]: 428
- inhibition [1]: -3.3% (inactive)
- inhibition of aggregation [2]: -15.2% (inactive)
- nuclei count [2]: 107%
- inhibition [3]: -39.5% (inactive)
- nuclei count [3]: 118%
- fluorescence slope [4]: -0.328 (inactive)
- NADPH fluorescence slope [5]: 2.8e-05 (inactive)
- slope [6]: 0.00529 (inactive)
- inhibition [7]: -31.4% (inactive)
- inhibition [8]: -27.6% (inactive)

Structure (SMILES): O=C(NCCCN1CCCC1=O)c1ccc2c(=O)n(Cc3ccco3)c(=S)[nH]c2c1
- cell count [1]: 653
- inhibition [1]: -16.6% (inactive)
- inhibition of aggregation [2]: -35.1% (inactive)
- nuclei count [2]: 74%
- inhibition [3]: -69.5% (inactive)
- nuclei count [3]: 101%
- fluorescence slope [4]: -0.572 (inactive)
- NADPH fluorescence slope [5]: 2.7e-05 (inactive)
- slope [6]: 0.00624 (inactive)
- inhibition [7]: 0.725% (inactive)
- inhibition [8]: -15.6% (inactive)
